# Assay outcomes: PubChem, National Center for Advancing Translational Sciences (NCATS)
# RORgamma inh: qHTS for inhibitors of ROR gamma transcriptional activity | Nuclear receptor ROR-gamma (Mus musculus), P51450 | Drosophila S2 Gal4-RORgamma UAS-luciferase reporter, 20 h | Potency, µM (top dose mostly 53.6 µM), usual class: inhibitors | 310,000 tested, 5.4% active | AID 2551, 2010; note: nearly all actives have a fitted effect of over 60% in size
# Target sequence (P51450 whole entry, looked up, the tested form may be a part): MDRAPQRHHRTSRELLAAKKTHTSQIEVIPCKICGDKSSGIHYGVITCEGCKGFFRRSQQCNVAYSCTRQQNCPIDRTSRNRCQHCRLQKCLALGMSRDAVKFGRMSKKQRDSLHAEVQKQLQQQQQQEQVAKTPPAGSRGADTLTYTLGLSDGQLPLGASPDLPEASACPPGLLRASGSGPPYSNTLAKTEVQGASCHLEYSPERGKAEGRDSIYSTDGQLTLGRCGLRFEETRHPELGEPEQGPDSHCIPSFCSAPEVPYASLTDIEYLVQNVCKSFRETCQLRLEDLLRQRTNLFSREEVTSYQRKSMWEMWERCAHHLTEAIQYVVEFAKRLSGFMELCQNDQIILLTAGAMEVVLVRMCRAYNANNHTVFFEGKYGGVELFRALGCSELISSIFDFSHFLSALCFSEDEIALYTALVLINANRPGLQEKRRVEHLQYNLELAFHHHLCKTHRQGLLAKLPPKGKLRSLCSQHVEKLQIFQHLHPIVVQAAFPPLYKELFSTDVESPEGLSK
#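 Drosophila Schneider cells stably carrying a metallothionein-driven Gal4 DBD–ROR gamma fusion and a UAS-Photinus luciferase reporter were exposed to compound for 1 hr, then induced with copper sulfate (700 uM final) for 20 hr at ambient temperature before luminescence reading.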
# SW480 rerep: A quantitative high throughput screen for small molecules that induce DNA re-replication in SW480 colon adenocarcinoma cells; AID 624297, 2012; Potency, µM (top dose mostly 46.1 µM), most hits filed as activators; SW480 DNA re-replication, Hoechst DNA content imaging, 48 h; 340,000 tested, 1.8% active; note: nearly all actives have a fitted effect of over 55% in size
#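 SW480 cells exposed to compounds for 48 hr at 37 C, 5% CO2, then Hoechst-stained 40 min. Nuclear DNA content imaged by fluorescence scanning (405 nm excitation, 500-530 nm emission); re-replication scored as increased high-intensity nuclei.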
# Gal4-VP16 FLuc: VP16 counterscreen qHTS for inhibitors of ROR gamma transcriptional activity; Potency, µM (top dose mostly 53.6 µM), usual class: inhibitors; Drosophila S2 Gal4-VP16 UAS-luciferase, luminescence, 20 h; AID 2546, 2010; 310,000 tested, 3.5% active;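 note: Gal4-VP16 expression switched on by copper sulfate through the metallothionein promoter; nearly all actives have a fitted effect of over 50% in size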
# ELG1 DNA repair: qHTS screen for small molecules that inhibit ELG1-dependent DNA repair in human embryonic kidney (HEK293T) cells expressing luciferase-tagged ELG1; Potency, µM (series often up to 46.1 µM), usual class: inhibitors; AID 504467, 2011; 330,000 tested, 2.3% active; HEK293T ELG1-luciferase reporter, luminescence, 16 h; DNA damage induced by 5-fluorouridine; note: nearly all actives have a fitted effect of over 55% in size
#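 Cells (2,000 per well) received 5-fluorouridine plus test compound or DMSO and were incubated 16 hr at 37 °C, 5% CO2. Luciferase activity was read by luminescence 30 min after ONE-Glo addition; signal suppression marked inhibition of damage-induced ELG1 function.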
# MCF10A rereplic: A quantitative high throughput screen for small molecules that induce DNA re-replication in MCF 10a normal breast cells; MCF 10A DNA re-replication, Hoechst nuclear intensity, 48 h; Potency, µM (series often up to 46.1 µM), hits mostly activators; 350,000 tested, 2.9% active; note: nearly all actives have a fitted effect of over 50% in size
# Numbers stand for hits; n = inactive; u = inconclusive; x = no result given; ! = not active in a repeat; [ ] = dose if it differs, or a comment. Most compounds without a hit are left out; they make up all but 10% or so of the library. Calls come from the whole dose curve; as a rule, active = well fitted curve in the direction sought with a large enough effect; inconclusive = small, poorly fitted or top-dose-only effect, or another doubt; inactive = no such curve, though single readings can be large; an effect the other way counts as inactive or inconclusive.
SMILES,RORgamma inh,SW480 rerep,Gal4-VP16 FLuc,ELG1 DNA repair,MCF10A rereplic
S=c1[nH]c2ccccc2n1CCOc1ccccc1,n[1.91 µM],u,2.8µM,n,n
O=C(Cc1ccccc1)Nc1ccc(NC(=O)C2CCCCC2)nc1,u,n,u,5.2µM,n
COC(=O)C1=C(C)NC(=O)NC1c1ccc(N2CCC(c3ccccc3)=N2)cc1 (configuration not stated),n,2.1µM,n,u,5.2µM
COc1ccc(-c2c(-c3ccccc3OC)oc3ccccc23)cn1,x,n,x,u,16µM
Cc1cccc(N2CCN(S(=O)(=O)c3cc(-c4cc(C)no4)ccc3C)CC2C)c1 (configuration not stated),n,10.3µM,n,u,3.26µM
O=C(Nc1ccc(NC(=O)c2ccco2)nc1)c1ccccn1,u,n,1.8µM,u,n
COc1ccc(N2CCN(c3ncnc4scc(-c5ccc(F)cc5)c34)CC2)cc1,n,u,n,u,u
CCCNC(=O)NC1CCCCCCC1,n,u,n,n,u
COC(=O)c1cc(N=C(N)N=C(N)N)cc(C(=O)OC)c1,n,u,n,n,n
CC(C)OC(=O)Nc1ccc2nc(-c3cscn3)[nH]c2c1,u,5.31µM,u,x,9.44µM
Cc1c(F)c(N2CCNC(C)C2)cc2c1c(=O)c(C(=O)O)cn2C1CC1 (configuration not stated),n,n,n,x,n
Cc1ccc2cccc(NC(=S)NC(=O)c3c(Br)cnn3C)c2n1,3.98µM,n,u,n,u
Cc1ccc(OCC(=O)Nc2ccc(C)c(S(=O)(=O)N3CCCCCC3)c2)c([N+](=O)[O-])n1,n,n,n,16µM,n
FC(F)(F)c1ccccc1NC(=S)N1CCN(c2ncccn2)CC1,12.6µM,n[9.22 µM],n,u,n
CCC(=O)Nc1nc2ccc3nc(C)sc3c2s1,u,n,u,u,u
COc1cc(OC)cc(C(=O)Nc2nc(-c3ccccc3)c(-c3ccccc3)o2)c1,1.41µM,u,2.82µM,13µM,n
CCOc1ccc(NC(=S)Nc2ccc(OC)cc2)cc1,7.9µM,n,u,n,n
CCOCCCNC(=S)N1CCN(c2nc(-c3ccccc3)cs2)CC1,u,n,u,u,u
O=C(NC1CC1)c1cc(=S)[nH]c2ccccc12,x,n,x,u,n
COc1cccc(N(C(=O)c2cnccn2)C(C(=O)NC2CCCCC2)c2ccc(Cl)cc2)c1 (configuration not stated),n,n,n,n,n
Cc1n[nH]c(=S)n1-c1cccc(Cl)c1,11µM,n,u,n,n
O=C(O)c1cc(/C=C/c2ccc(N3CCOCC3)cc2)nc2ccccc12,6.3µM,n,5µM,u,n
O=C(COC(=O)c1nc(Cl)ccc1Cl)NCCc1ccccc1,x,n,x,n,n
Cc1cccc(-c2nc(S(=O)(=O)c3ccc(F)cc3)c(NCCCN3CCOCC3)o2)c1,n,n,n,u,n
O=C(CN1CCN(c2ccccn2)CC1)N(c1ccccc1)c1ccc2ccccc2c1,n,n,n,u,n
SMILES,RORgamma inh,SW480 rerep,Gal4-VP16 FLuc,ELG1 DNA repair,MCF10A rereplic
CC(=O)O[C@@H]1[C@H]2[C@@H](C[C@@H](C)[C@@H]3C=CC(=O)[C@@]13C)OC(=O)[C@@H]2C,n,n[9.22 µM],n,n,n
CCOc1ccc(Cn2c3ccc(OC)cc3c3nc4ccccc4nc32)cc1,n,n,n,n,5.8µM
S=C(NCc1ccco1)N1CCN(C(c2ccccc2)c2ccccc2)CC1,13µM,n,u,n,n
CCCCNc1c(-c2cccc(SC(C)CC)c2)nc2ccc(Cl)cn12 (configuration not stated),x,n,x,n,u
CN(CC(=O)Nc1cccc(F)c1)C(=O)c1cn(-c2ccccc2)nc1-c1ccccc1,n,n,n,n,n
Cc1cccc(-n2nc3c(c2NC(=O)CCCl)CSC3)c1,n,n,n,n,n
COc1ccccc1-n1c(-c2ccc(Cl)cc2)c[nH]c1=S,2.82µM,n,7.08µM,n,n
COc1cc(OC)c(C2=NOC(C(=O)NCc3cccs3)C2)cc1Cl (configuration not stated),n,9.2µM,n,n,u
Cc1ccc(NC(=O)COc2ccccc2C=O)cc1Cl,n,n,n,u,n
Cc1ccc(Cn2nnnc2CN2CCC(c3nc4ccc(Cl)cc4[nH]3)CC2)cc1,n,n,n[0.365 µM],23µM,u
